# Compound activity deposited in PubChem BioAssay by National Center for Advancing Translational Sciences (NCATS).
# pS6 MEF inh = inhibitors of mTORC1 signaling in Tsc2-/- p53-/- MEF cells | AID 493208 | Tsc2-/- p53-/- MEF, phospho-rpS6 immunofluorescence/PI, 24 h | Potency, µM (series often up to 38.3 µM), inactives show top-dose activity change, negative = inhibition, usual class: inhibitors | 44,000 tested, 0.78% active;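 also: potency is read from the fitted curve at half-maximal effect; plate controls were DMSO for no effect and rapamycin for full effect; nearly all actives have a fitted effect of over 50% in size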
#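 Tsc2-/-, p53-/- MEFs (empty-vector stable line) in DMEM + 10% FBS were treated with compounds 24 h at 37 degree Celsius, fixed, and immunostained for phospho-rpS6 (Alexa-488) with propidium iodide counterstain. Laser-scanning cytometry gave % positive cells, normalized against 7.5 nM rapamycin and DMSO.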
# OvCa metastasis = ovarian cancer metastasis inhibition, 3D TME model | SKOV3ip1-GFP adhesion/invasion on 3D omental model, fluorescence | AID 1963576 | Potency, µM (top dose mostly 45.8 µM), inactives show at the highest dose activity change, negative = inhibition, actives largely listed as inhibitors | 46,000 tested, 0.1% active;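 also: potency is read from the fitted curve at half-maximal effect; plate controls were DMSO wells for no effect and tomatine positive control wells for full effect; nearly all actives have a fitted effect of over 65% in size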
#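 A 3D layer of primary human omental fibroblasts, mesothelial cells, fibronectin and collagen I, grown 48 hr, received SKOV3ip1-GFP cells in serum-free medium plus compounds at 0.36-46 umol/L. After 2 hr RT and 16 hr 37 C, fixed adherent GFP cells were counted; normalized to DMSO and tomatine.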
# PMP22 txn = modulates PMP22 transcription in S16 Schwann cells | S16 Pmp22-F2sN Schwann cells, FLuc/NLuc coincidence luminescence, 24 h | Potency, µM (titrated, usually from 57.5 µM), without a hit: top-dose activity change, negative = inhibition, most hits filed as inhibitors | 43,000 tested, 2% active; active = clear falling dose curves in both reporters; inconclusive = both reporters move, but less clearly or upward; inactive = either reporter flat; the % is the NLuc reporter signal; also: potency is read from the fitted curve at half-maximal effect; % is scaled to controls: 0 for no effect and ±100 for the full control effect
#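 Luminescent read-out of sequential FLuc and NLuc signals from a reporter embedded in the Pmp22 3' UTR of S16 Schwann cells, taken after 24 h compound exposure at 37C; compounds reducing both signals score as inhibitors of expression.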
# p53null 39C kill = kills p53 null cells at the nonpermissive temperature; H1299 p53-null (neo) cells, 39C, ATPlite viability, 24 h; Potency, µM (top dose mostly 46.1 µM), inactives show top-dose activity, negative = cell killing, actives largely listed as cytotoxic; 55,000 tested, 0.97% active; AID 904;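 also: potency is read from the fitted curve at half-maximal effect; 0% = DMSO only and -100% = full killing by 100 µM tamoxifen; nearly all actives have a fitted effect of over 50% in size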
#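 Luminescent ATP signal reported cell survival after H1299 lines (neo, p53 null; or p53 A138V) received up to 46 uM compound and 24 hr incubation at 39C.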
# p53null 32C kill = p53 null cell cytotoxicity, permissive temperature; H1299-neo p53 null cells, ATP luminescence, 24 h, 32C; Potency, µM (doses to about 46.1 µM), for inactives: at the top dose activity change, negative = cytotoxicity, most hits filed as cytotoxic; 55,000 tested, 0.62% active;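 also: potency is read from the fitted curve at half-maximal effect; 0% = DMSO only and -100% = full killing by 100 µM tamoxifen; nearly all actives have a fitted effect of over 55% in size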
#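 Cytotoxicity: H1299-neo (no p53), 32C, 24 h treatment. Concentrations up to 46 uM. Readout cellular ATP, luminescence. Normalization to DMSO basal and tamoxifen 100 uM maximal kill.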
# S16 F2sN tox = cytotoxicity in S16 Pmp22-F2sN Schwann cells; S16 Pmp22-F2sN Schwann cells (luciferase reporters placed in the Pmp22 gene) viability, CellTiter-Glo, 24 h; Potency, µM (doses to about 57.5 µM), inactives show at the top dose activity change, negative = cytotoxicity, hits mostly cytotoxic; 43,000 tested, 0.48% active; also: potency is read from the fitted curve at half-maximal effect; % is scaled to controls: 0 for no effect and ±100 for the full control effect; nearly all actives have a fitted effect of over 65% in size
#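 S16 Schwann cells carrying the Pmp22-F2sN reporter, seeded in 1536-well format, were exposed to library compounds for 24 h at 37C. Viability was read as CellTiter-Glo luminescence after 15 min at room temperature.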
# NLuc saturating = inhibits NanoLuc at saturating substrate, PMP22 counter-screen | shares compounds with PMP22 txn | Secreted NLuc enzyme (filtered S16 cell medium), Nano-Glo luminescence | Potency, µM (top dose mostly 57.5 µM), inactives show top-dose activity change, negative = inhibition, usual class: inhibitors | 690 tested, 4% active; also: potency is read from the fitted curve at half-maximal effect; % is scaled to controls: 0 for no effect and ±100 for the full control effect
# NLuc Km counter = counter-screen for PMP22 expression modulators: NanoLuc inhibition at Km; shares compounds with PMP22 txn; secreted NLuc enzyme, coelenterazine luminescence, Km conditions; Potency, µM (series often up to 57.5 µM), inactives show top-dose activity change, negative = inhibition, hits mostly inhibitors; 690 tested, 5% active; AID 1508639; also: potency is read from the fitted curve at half-maximal effect; % is scaled to controls: 0 for no effect and ±100 for the full control effect
# FLuc counter = counter-screen for PMP22 expression modulators: firefly luciferase inhibition; shares compounds with PMP22 txn; purified P. pyralis FLuc, luminescence, 10 min; Potency, µM (doses to about 57.5 µM), for inactives: at the top dose activity, negative = inhibition, actives largely listed as inhibitors; 690 tested, under 10 active; AID 1508640; also: % of control where 0% means no effect
# Target sequence (P08659 whole entry, looked up): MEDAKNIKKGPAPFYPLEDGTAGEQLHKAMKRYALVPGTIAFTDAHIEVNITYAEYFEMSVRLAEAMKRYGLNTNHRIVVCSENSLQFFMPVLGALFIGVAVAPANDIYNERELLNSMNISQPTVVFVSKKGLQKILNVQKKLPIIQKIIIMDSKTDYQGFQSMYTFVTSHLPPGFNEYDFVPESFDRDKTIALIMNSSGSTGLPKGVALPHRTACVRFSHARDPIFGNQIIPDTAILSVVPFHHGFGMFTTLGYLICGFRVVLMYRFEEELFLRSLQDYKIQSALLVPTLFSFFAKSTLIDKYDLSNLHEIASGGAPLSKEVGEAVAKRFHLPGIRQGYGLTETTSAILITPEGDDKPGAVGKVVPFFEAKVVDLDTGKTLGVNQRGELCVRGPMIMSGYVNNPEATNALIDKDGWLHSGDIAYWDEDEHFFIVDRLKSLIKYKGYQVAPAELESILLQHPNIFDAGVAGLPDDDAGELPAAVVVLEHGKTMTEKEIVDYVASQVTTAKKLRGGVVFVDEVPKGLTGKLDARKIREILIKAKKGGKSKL
# S16 viab conf = S16 Schwann cell cytotoxicity, confirmatory | shares compounds with PMP22 txn | S16 Schwann cells viability, CellTiter-Glo ATP luminescence, 24 h | Potency, µM (highest dose often 57.5 µM), for the others: at the highest dose activity change, negative = viability loss, usual class: cytotoxic | 690 tested, 7% active | AID 1508641; also: potency is read from the fitted curve at half-maximal effect; % is scaled to controls: 0 for no effect and ±100 for the full control effect
# PMP22 txn conf = confirmation of modulators of PMP22 gene transcription in S16 cells. shares compounds with PMP22 txn. S16 Schwann cells Pmp22-F2sN, dual luciferase, 24 h. Potency, µM (doses to about 57.5 µM), for inactives: at the top dose activity change, negative = inhibition, hits mostly inhibitors. 690 tested, 22% active. AID 1508646; active = clear falling dose curves in both reporters; inconclusive = both reporters move, but less clearly or upward; inactive = either reporter flat; the % is the FLuc reporter signal; also: potency is read from the fitted curve at half-maximal effect
# PMP22 HiBiT cnf = rat PMP22 protein level modulation, confirmatory | shares compounds with PMP22 txn | S16 Schwann cells Pmp22-HiBiT, luminescence, 48 h | Potency, µM (titrated, usually from 27.9 µM), for the others: at the highest dose activity change, negative = inhibition, most hits filed as inhibitors | 95 tested, under 10 active
# * = called active by the depositor; i = inactive; ? = inconclusive; . = not tested or not shown; [ ] = remark or other dose. Only some compounds are listed: those with a hit (about 3.1% of all), similar ones and a draw of the others. Unless noted, calls follow the shape of the dose curve; as a rule, active = well fitted curve in the direction sought with a large enough effect; inconclusive = small, poorly fitted or top-dose-only effect, or another doubt; inactive = no such curve, though single readings can be large; an effect the other way counts as inactive or inconclusive.
SMILES,pS6 MEF inh,OvCa metastasis,PMP22 txn,p53null 39C kill,p53null 32C kill,S16 F2sN tox,NLuc saturating,NLuc Km counter,FLuc counter,S16 viab conf,PMP22 txn conf,others
O=C(Nc1ncc(-c2cc(C(F)F)nn2-c2c(Cl)cccc2Cl)s1)C1CC1,.,45%,.,.,.,.,.,.,.,.,.,
Cc1ccc(C)n1-c1nnc(N2CCCC(C(=O)NCc3cccc(F)c3)C2)s1 (stereo unspecified),-10%,i,15µM*,-3%,-6%,-15%,-6%,-13%,0%,-1%,?,
CCOC(=O)c1c(C)c(-c2ccccc2)n(CC(=O)Nc2cc(C)ccc2OC)c1C,0%,-6%,9.5µM*,-1%,1%,-3%,-4%,4%,-4%,-9%,?,
Cc1cc(C)cc(NC(=O)CN(C)S(=O)(=O)c2ccc3[nH]c4c(c3c2)CCCC4)c1,0%,0%,?,-20%,6%,-6%,.,.,.,.,.,
COc1cc(C2C(C(=O)OC(C)C)=C(C)N=C3SCCC(=O)N32)ccc1OCc1ccccc1 (stereo unspecified),2%,-18%,20µM*,7%,3%,-15%,-5%,7%,-8%,?,-25%,
CC1(O)CC(c2nc(-c3ccc4ccc(-c5ccccc5)nc4c3)c3c(N)nccn23)C1 (stereo unspecified),.,3%,.,.,.,.,.,.,.,.,.,
Cc1ccc(-c2c(C)n3c4c(=O)n(C)c(=O)n(C)c4nc3n2-c2cccc(O)c2)cc1,-1%,-5%,16µM*,?,?,7%,?,?,-5%,-6%,?,
COc1ccc(C)cc1NC(=O)c1cc(S(=O)(=O)N2CCN(c3cccc(C)c3C)CC2)ccc1F,?,i,?,19%,-15%,-10%,-2%,5%,-3%,-4%,7%,
O=C(O)CCC=CCC[C@@H]1[C@H](N2CCCCC2)[C@@H](O)C[C@@H]1OCc1ccc(-c2ccccc2)cc1,.,-3%,.,.,.,.,.,.,.,.,.,
COc1ccc(C(=O)Nc2nc3c(s2)Cc2c(Br)ccc(OC)c2-3)cc1OC,-2%,1%,?,-15%,-5%,?,.,.,.,.,.,
NS(=O)(=O)c1ccc(NC2=CC(=O)c3ccccc3C2=O)cc1,.,-12%,.,.,.,.,.,.,.,.,.,
